# In paper PMC7862700, “An all-to-all approach to the identification of sequence-specific readers for epigenetic DNA modifications on cytosine”:
# Key:
# Test in all cases: DAPPL (digital affinity profiling via proximity ligation, sequencing); 10 mM Tris-HCl pH 7.5, 50 mM NaCl, 1 mM DTT, 4% glycerol, room temperature, 30 min; GST-TFs on glutathione beads, 16-mer random dsDNA library, 0.1% formaldehyde crosslink after washing; high values mean tight binding
# [1] = biological target: T1, FLI1 (Homo sapiens, UniProt Q01543 1-452); conditions: protein: recombinant; tags: N-terminal GST; dsDNA, one strand shown
# T1 sequence: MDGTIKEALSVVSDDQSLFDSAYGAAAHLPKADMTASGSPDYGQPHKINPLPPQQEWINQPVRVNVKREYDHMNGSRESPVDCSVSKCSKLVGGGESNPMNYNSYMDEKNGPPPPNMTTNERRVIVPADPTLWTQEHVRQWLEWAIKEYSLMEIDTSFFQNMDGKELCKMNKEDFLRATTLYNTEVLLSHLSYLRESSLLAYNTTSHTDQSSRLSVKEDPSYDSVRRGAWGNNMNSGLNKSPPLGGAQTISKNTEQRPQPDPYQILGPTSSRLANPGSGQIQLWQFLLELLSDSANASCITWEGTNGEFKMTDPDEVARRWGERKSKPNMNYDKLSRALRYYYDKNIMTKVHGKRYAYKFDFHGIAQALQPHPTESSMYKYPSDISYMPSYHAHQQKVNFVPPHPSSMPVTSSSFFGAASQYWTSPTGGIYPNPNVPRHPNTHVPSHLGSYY
# Method in brief: (§1)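 After expression in yeast as GST fusions, human transcription factors were bound to glutathione beads, DNA-barcoded and mixed with a tag-only sample. The pools were incubated with 200 nmole of a 16-mer random double-stranded DNA library in Tris/NaCl/DTT/glycerol buffer (30 min, room temperature), washed and crosslinked with 0.1% formaldehyde. Proximity ligation with BsaI/T4 ligase ran for 1 h at 37 °C, before PCR amplification and sequencing on an Illumina NextSeq500. Binding signal is a hexamer's read frequency for a factor divided by its frequency for the tag-only sample.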
# [2] = biological target: T2, ELK1 (Homo sapiens, UniProt P19419 1-428); conditions: protein: recombinant; tags: N-terminal GST; dsDNA, one strand shown
# T2 sequence: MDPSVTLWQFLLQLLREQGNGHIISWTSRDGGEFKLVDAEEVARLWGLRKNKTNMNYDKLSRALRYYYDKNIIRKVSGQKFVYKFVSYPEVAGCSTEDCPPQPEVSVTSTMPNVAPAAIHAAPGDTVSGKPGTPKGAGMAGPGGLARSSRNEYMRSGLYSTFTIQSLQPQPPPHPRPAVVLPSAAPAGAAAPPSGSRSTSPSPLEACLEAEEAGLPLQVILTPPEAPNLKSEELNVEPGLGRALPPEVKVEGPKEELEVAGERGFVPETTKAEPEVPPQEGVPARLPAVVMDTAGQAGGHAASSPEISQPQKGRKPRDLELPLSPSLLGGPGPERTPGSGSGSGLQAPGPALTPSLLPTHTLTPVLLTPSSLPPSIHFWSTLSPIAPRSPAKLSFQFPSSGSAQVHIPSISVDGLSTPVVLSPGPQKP
# Method in brief: as §1
# [3] = biological target: T3, GABPA (Homo sapiens, UniProt Q06546 1-454); conditions: protein: recombinant; tags: N-terminal GST; dsDNA, one strand shown
# T3 sequence: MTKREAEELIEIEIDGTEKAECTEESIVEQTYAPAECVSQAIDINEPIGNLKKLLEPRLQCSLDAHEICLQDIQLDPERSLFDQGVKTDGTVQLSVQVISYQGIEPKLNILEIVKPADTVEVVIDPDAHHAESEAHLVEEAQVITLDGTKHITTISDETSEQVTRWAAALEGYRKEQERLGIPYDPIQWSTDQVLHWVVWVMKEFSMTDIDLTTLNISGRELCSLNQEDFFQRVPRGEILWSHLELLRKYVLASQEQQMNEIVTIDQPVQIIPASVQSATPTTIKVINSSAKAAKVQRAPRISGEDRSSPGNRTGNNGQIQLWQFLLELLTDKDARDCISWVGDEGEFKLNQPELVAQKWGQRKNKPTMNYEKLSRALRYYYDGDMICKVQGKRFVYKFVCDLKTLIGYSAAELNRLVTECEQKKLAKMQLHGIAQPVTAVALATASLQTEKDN
# Method in brief: as §1
# [4] = biological target: T4, ERG (Homo sapiens, UniProt P11308 1-479); conditions: protein: recombinant; tags: N-terminal GST; dsDNA, one strand shown
# T4 sequence: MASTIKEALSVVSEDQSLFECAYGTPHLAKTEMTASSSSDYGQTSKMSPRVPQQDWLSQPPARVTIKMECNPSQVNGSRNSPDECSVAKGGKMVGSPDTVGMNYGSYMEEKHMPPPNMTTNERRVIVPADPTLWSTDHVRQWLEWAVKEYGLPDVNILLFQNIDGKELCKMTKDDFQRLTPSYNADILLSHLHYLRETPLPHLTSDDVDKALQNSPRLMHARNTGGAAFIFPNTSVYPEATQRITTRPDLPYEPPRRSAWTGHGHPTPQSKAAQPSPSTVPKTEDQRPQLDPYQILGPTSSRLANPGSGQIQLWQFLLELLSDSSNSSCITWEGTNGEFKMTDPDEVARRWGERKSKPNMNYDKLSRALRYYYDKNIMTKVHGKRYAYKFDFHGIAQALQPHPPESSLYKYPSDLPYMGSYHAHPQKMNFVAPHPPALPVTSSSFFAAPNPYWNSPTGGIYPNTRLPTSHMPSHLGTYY
# Method in brief: as §1
# [5] = biological target: ELF1 (Homo sapiens, UniProt P32519 1-619); conditions: protein: recombinant; tags: N-terminal GST; dsDNA, one strand shown
# Method in brief: as §1
# [6] = biological target: T5, EHF (Homo sapiens, UniProt Q9NZC4 1-300); conditions: protein: recombinant; tags: N-terminal GST; dsDNA, one strand shown
# T5 sequence: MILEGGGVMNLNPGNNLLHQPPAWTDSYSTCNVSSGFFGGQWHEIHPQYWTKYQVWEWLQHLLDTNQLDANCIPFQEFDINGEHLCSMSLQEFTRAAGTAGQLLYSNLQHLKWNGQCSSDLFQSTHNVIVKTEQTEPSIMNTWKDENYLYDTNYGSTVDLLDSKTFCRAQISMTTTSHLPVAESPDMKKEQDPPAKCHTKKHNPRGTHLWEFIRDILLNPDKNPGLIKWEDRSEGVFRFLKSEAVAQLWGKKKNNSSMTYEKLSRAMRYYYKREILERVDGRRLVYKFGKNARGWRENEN
# Method in brief: as §1
# [7] = biological target: SPI1 (Homo sapiens, UniProt P17947 1-270); conditions: protein: recombinant; tags: N-terminal GST; dsDNA, one strand shown
# Method in brief: as §1
# [8] = biological target: SPIB (Homo sapiens, UniProt Q01892 1-262); conditions: protein: recombinant; tags: N-terminal GST; dsDNA, one strand shown
# Method in brief: as §1
# [9] = biological target: T6, ELK3 (Homo sapiens, UniProt P41970 1-407); conditions: protein: recombinant; tags: N-terminal GST; dsDNA, one strand shown
# T6 sequence: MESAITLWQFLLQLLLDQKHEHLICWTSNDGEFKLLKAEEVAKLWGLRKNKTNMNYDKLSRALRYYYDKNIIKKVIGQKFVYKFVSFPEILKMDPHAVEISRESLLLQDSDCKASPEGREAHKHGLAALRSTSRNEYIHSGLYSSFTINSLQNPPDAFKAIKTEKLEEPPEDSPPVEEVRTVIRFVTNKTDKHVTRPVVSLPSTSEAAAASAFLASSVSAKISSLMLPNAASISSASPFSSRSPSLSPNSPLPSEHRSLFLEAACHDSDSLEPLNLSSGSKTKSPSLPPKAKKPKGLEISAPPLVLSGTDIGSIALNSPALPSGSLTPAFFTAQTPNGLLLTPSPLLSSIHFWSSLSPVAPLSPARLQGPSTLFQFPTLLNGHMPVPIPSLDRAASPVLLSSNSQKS
# Method in brief: as §1
# [10] = biological target: T7, FEV (Homo sapiens, UniProt Q99581 1-238); conditions: protein: recombinant; tags: N-terminal GST; dsDNA, one strand shown
# T7 sequence: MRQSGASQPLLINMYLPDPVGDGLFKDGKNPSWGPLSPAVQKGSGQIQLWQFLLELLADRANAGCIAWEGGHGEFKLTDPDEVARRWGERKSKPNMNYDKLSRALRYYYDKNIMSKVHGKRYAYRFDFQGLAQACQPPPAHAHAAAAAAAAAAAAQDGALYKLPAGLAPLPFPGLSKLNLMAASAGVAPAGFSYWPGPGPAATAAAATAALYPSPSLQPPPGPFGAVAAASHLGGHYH
# Method in brief: as §1
# [11] = biological target: ETV5 (Homo sapiens, UniProt P41161 1-510); conditions: protein: recombinant; tags: N-terminal GST; dsDNA, one strand shown
# Method in brief: as §1
# [12] = biological target: HSF1 (Homo sapiens, UniProt Q00613 1-529); conditions: protein: recombinant; tags: N-terminal GST; chain copies: 3; dsDNA, one strand shown
# Method in brief: as §1
# [13] = biological target: T8, SPIC (Homo sapiens, UniProt Q8N5J4 1-248); conditions: protein: recombinant; tags: N-terminal GST; dsDNA, one strand shown
# T8 sequence: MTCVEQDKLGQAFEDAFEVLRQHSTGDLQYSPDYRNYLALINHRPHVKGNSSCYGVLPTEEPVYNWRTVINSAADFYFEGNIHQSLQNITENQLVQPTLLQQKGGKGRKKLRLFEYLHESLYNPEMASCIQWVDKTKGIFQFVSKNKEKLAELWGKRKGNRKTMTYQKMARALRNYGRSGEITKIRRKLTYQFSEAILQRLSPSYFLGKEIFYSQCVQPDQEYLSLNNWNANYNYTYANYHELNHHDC
# Method in brief: as §1
# [14] = biological target: ELF4 (Homo sapiens, UniProt Q99607 1-663); conditions: protein: recombinant; tags: N-terminal GST; dsDNA, one strand shown
# Method in brief: as §1
# [15] = biological target: T9, ELK4 (Homo sapiens, UniProt P28324-2 1-405); conditions: protein: recombinant; tags: N-terminal GST; dsDNA, one strand shown
# T9 sequence: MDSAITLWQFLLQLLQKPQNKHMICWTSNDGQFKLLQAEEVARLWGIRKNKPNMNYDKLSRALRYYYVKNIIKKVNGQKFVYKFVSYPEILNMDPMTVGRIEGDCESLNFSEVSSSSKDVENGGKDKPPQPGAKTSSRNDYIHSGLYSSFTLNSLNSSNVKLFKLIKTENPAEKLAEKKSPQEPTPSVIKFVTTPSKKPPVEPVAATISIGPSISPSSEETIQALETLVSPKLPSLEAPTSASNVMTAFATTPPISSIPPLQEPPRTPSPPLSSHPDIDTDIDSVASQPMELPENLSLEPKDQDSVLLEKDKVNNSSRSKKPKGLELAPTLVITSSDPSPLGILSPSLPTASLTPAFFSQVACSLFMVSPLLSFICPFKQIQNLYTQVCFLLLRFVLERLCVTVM
# Method in brief: as §1
# [16] = biological target: T10, ETV2 (Homo sapiens, UniProt O00321 1-342); conditions: protein: recombinant; tags: N-terminal GST; dsDNA, one strand shown
# T10 sequence: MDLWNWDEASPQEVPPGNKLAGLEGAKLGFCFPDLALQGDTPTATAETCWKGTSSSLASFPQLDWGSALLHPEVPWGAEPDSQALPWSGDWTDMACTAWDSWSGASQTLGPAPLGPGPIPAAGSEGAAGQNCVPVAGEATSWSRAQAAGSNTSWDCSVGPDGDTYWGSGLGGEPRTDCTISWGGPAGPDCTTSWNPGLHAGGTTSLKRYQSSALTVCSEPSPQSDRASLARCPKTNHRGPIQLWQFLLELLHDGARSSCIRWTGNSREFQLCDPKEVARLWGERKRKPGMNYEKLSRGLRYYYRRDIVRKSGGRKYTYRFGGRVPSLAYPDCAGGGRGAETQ
# Method in brief: as §1
# [17] = biological target: T11, ELF3 (Homo sapiens, UniProt P78545 1-371); conditions: protein: recombinant; tags: N-terminal GST; dsDNA, one strand shown
# T11 sequence: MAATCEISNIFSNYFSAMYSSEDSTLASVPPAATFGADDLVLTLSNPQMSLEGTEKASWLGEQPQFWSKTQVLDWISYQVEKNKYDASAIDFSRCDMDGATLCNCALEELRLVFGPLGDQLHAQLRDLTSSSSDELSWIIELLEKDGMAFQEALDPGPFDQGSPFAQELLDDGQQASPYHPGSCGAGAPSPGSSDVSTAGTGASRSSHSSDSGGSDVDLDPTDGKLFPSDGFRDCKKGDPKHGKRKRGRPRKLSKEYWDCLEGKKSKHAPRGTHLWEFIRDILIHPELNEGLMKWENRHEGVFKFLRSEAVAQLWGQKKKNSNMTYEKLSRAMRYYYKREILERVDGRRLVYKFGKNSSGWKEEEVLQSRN
# Method in brief: as §1
# [18] = biological target: CRX (Homo sapiens, UniProt O43186 1-299); conditions: protein: recombinant; tags: N-terminal GST; dsDNA, one strand shown
# Method in brief: as §1
# [19] = biological target: ETV1 (Homo sapiens, UniProt P50549 1-477); conditions: protein: recombinant; tags: N-terminal GST; dsDNA, one strand shown
# Method in brief: as §1
# Sequence of ETV1 (P50549 whole entry): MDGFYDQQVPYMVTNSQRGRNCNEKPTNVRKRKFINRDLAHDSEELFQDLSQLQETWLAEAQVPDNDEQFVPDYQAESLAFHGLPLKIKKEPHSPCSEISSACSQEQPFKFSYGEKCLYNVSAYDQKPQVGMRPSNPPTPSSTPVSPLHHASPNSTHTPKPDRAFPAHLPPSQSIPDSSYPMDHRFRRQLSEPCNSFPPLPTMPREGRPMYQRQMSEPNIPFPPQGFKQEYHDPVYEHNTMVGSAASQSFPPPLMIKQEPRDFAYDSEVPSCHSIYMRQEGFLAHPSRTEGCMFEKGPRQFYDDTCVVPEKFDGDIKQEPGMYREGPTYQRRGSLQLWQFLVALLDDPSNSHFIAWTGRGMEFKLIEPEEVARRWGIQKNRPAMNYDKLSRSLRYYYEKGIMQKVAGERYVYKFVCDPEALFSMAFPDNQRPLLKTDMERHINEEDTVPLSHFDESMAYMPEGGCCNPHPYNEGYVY
# Sequence of CRX (O43186 whole entry): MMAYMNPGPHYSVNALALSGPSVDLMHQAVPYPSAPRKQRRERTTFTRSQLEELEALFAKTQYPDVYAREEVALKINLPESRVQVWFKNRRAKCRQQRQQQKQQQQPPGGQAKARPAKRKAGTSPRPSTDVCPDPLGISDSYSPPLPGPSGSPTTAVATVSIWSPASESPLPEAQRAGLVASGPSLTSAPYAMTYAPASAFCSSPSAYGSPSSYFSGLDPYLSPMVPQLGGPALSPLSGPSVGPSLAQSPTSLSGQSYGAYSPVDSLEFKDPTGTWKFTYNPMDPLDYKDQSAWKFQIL
# Sequence of HSF1 (Q00613 whole entry): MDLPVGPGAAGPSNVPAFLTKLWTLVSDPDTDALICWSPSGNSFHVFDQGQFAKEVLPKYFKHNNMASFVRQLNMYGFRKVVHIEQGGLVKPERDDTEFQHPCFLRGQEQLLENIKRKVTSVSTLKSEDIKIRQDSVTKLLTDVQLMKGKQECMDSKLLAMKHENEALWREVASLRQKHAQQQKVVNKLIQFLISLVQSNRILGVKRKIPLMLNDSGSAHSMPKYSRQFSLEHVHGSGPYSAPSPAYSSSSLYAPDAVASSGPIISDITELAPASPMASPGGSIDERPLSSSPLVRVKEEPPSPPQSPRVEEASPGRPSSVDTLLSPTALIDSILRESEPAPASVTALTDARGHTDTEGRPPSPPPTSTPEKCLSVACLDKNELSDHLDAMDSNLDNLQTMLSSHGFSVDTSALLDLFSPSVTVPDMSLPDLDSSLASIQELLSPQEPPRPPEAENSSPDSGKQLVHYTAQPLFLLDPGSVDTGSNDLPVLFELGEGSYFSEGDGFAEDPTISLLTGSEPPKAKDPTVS
# Sequence of ELF1 (P32519 whole entry): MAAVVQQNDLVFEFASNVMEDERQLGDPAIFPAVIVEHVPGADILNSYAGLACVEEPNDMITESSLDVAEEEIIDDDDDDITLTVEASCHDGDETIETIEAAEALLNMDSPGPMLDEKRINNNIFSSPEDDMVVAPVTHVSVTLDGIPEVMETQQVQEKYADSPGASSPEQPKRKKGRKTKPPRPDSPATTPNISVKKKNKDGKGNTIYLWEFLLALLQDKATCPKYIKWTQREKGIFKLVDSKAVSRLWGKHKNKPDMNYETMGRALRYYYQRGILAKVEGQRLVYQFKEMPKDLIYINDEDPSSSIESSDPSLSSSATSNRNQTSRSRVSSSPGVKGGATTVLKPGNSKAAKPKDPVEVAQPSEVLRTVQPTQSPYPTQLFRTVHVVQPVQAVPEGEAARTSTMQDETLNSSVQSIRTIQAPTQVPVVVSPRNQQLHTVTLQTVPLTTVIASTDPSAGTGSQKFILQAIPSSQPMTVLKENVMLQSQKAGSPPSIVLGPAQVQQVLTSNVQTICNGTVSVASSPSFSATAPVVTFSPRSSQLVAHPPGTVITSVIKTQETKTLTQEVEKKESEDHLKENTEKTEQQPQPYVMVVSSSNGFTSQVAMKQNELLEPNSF
# Sequence of ETV5 (P41161 whole entry): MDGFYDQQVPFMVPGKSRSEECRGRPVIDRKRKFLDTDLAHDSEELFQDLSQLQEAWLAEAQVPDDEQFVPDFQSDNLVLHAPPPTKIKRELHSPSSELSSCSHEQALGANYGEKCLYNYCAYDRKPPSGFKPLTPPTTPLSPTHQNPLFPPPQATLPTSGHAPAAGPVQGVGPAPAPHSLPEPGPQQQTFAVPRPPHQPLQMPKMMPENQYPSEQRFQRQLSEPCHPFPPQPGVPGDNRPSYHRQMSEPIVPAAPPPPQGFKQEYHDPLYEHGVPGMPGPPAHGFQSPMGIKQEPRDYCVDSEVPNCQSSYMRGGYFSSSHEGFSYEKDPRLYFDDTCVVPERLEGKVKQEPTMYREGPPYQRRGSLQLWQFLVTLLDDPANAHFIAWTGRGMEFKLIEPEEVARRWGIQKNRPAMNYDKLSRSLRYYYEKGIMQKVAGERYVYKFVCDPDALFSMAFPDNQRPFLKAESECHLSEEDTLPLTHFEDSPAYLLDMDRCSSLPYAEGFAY
# Sequence of SPIB (Q01892 whole entry): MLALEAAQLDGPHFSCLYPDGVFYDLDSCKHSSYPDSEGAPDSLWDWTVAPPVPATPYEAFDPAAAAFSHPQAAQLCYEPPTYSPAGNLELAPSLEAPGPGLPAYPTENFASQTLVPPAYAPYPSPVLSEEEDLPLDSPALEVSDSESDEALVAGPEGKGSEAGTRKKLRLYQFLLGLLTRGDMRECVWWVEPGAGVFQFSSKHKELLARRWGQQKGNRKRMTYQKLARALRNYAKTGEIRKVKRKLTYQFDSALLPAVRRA
# Sequence of ELF4 (Q99607 whole entry): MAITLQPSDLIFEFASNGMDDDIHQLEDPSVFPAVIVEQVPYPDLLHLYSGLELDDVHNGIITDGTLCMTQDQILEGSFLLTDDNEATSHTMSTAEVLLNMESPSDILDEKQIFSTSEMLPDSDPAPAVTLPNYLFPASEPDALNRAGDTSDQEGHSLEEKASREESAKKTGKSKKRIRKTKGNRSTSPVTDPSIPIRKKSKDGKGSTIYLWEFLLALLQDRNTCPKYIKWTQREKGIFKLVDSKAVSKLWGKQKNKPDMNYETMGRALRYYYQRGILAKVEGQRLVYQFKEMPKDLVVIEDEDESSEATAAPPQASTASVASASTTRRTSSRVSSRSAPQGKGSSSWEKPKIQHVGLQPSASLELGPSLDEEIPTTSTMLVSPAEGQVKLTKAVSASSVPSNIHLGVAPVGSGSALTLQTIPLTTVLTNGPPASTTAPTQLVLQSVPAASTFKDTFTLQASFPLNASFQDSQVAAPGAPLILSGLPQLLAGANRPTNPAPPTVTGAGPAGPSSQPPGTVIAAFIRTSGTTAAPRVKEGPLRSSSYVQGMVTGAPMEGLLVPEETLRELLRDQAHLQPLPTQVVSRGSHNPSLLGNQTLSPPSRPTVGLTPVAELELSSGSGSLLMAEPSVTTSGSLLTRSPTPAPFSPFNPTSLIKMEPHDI
sequence,measurement,setting,value
TCTAAC,binding signal,[1],"1.18 fold enrichment (6-mer frequency, TF over GST control)"
same,binding signal,[2],"1.28 fold enrichment (6-mer frequency, TF over GST control)"
same,binding signal,[3],"1.16 fold enrichment (6-mer frequency, TF over GST control)"
same,binding signal,[4],"1.22 fold enrichment (6-mer frequency, TF over GST control)"
same,binding signal,[5],"1.21 fold enrichment (6-mer frequency, TF over GST control)"
same,binding signal,[6],"1.16 fold enrichment (6-mer frequency, TF over GST control)"
same,binding signal,[7],"1.13 fold enrichment (6-mer frequency, TF over GST control)"
same,binding signal,[8],"1.19 fold enrichment (6-mer frequency, TF over GST control)"
same,binding signal,[9],"1.16 fold enrichment (6-mer frequency, TF over GST control)"
same,binding signal,[10],"1.23 fold enrichment (6-mer frequency, TF over GST control)"
same,binding signal,[11],"1.21 fold enrichment (6-mer frequency, TF over GST control)"
same,binding signal,[12],"1.25 fold enrichment (6-mer frequency, TF over GST control)"
same,binding signal,[13],"1.07 fold enrichment (6-mer frequency, TF over GST control)"
same,binding signal,[14],"1.22 fold enrichment (6-mer frequency, TF over GST control)"
same,binding signal,[15],"1.2 fold enrichment (6-mer frequency, TF over GST control)"
same,binding signal,[16],"1.12 fold enrichment (6-mer frequency, TF over GST control)"
same,binding signal,[17],"1.23 fold enrichment (6-mer frequency, TF over GST control)"
same,binding signal,[18],"1.24 fold enrichment (6-mer frequency, TF over GST control)"
same,binding signal,[19],"1.16 fold enrichment (6-mer frequency, TF over GST control)"
